From PubChem BioAssay (NCATS)
Where “and” joins values, the source holds several entries; their conditions need not be identical. Identical values can stand only once. Results filed as inconclusive are left out. Calls of active or inactive are those of the source. Unless noted, calls come from the whole dose curve; as a rule, active = well fitted curve in the direction sought with a large enough effect; inconclusive = small, poorly fitted or top-dose-only effect, or another doubt; inactive = no such curve, though single readings can be large; an effect the other way counts as inactive or inconclusive.

Columns and labels:
[1] = NS1 protein of Zika virus - qHTS assay to identify small molecule inhibitors in human HEK 293 cells (AID 1347053); note: nearly all actives have a fitted effect of over 55% in size; note: potency is the fitted concentration of half-maximal effect
Procedure, shortened: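 Compound-treated (1 h pre-infection) HEK 293 cells infected with ZIKV MR766, MOI = 0.5; after 24 h at 37 C, NS1 read by TR-FRET; data normalized to uninfected and infected controls.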

[2] = target: T1, Tyrosine-protein phosphatase non-receptor type substrate 1 (Homo sapiens) + Leukocyte surface antigen CD47 (Homo sapiens) (UniProt P78324+Q08722); test: CD47-SIRPalpha protein protein interaction - LANCE assay qHTS validation (AID 1347057; active = well fitted curve in the direction sought with a large enough effect in the signal ratio, with a control signal flat, not every such curve was filed as active; the % refers to the signal ratio; note: series mostly up to about 38 µM)
T1 sequence (P78324 whole entry, looked up, the tested form may be a part): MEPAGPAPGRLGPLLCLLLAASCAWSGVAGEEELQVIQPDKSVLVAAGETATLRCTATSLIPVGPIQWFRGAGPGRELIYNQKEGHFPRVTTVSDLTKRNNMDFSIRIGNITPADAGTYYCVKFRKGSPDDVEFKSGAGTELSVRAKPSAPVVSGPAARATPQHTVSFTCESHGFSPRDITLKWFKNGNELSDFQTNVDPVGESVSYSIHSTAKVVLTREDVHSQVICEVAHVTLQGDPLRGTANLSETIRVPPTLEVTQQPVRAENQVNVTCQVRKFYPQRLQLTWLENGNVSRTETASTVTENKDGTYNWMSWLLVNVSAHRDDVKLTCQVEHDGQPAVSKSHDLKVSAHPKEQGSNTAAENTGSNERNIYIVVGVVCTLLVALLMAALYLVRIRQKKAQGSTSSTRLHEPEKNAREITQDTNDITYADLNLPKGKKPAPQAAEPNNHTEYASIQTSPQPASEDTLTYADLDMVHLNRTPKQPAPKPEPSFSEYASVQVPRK
T1 sequence (Q08722 whole entry, looked up, the tested form may be a part): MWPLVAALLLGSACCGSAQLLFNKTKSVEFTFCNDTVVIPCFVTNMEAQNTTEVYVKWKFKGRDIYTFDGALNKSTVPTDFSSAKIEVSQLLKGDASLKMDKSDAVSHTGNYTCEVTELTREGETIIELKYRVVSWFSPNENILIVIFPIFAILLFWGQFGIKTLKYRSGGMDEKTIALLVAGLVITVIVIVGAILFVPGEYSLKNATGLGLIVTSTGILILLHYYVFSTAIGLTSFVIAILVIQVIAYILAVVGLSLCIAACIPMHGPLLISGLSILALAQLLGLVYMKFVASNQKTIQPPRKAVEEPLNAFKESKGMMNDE
Procedure, shortened: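 Inhibition of soluble CD47/SIRPalpha ectodomain association by titrated compounds, measured as 665/615 nm time-resolved FRET ratio after sequential 30 min room-temperature incubations.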

[3] = target: T1, Tyrosine-protein phosphatase non-receptor type substrate 1 (Homo sapiens) + Leukocyte surface antigen CD47 (Homo sapiens); test: CD47-SIRPalpha protein protein interaction - HTRF assay qHTS validation (AID 1347058; active = well fitted curve in the direction sought with a large enough effect in the signal ratio, not every such curve was filed as active; the % refers to the signal ratio; note: series mostly up to about 38 µM)
Procedure, shortened: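 Soluble extracellular domains (6His-CD47, Avi-tag-biotinylated SIRPalpha) in PBS pH 7.4 with 0.05% IGEPAL CA-630. Compounds were preincubated 30 min at RT with CD47 and anti-His-Eu, then SIRPalpha and SAV-XL665 were added. TR-FRET 665/615 ratio.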

[4] = target: T1, Tyrosine-protein phosphatase non-receptor type substrate 1 (Homo sapiens) + Leukocyte surface antigen CD47 (Homo sapiens); test: CD47-SIRPalpha protein protein interaction - Alpha assay qHTS validation (AID 1347059);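 note: bead proximity luminescence from CD47 binding SIRPalpha after compound preincubation with SIRPalpha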; note: potency is the fitted concentration of half-maximal effect
Procedure, shortened: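 In PBS (pH 7.4) with 0.05% IGEPAL CA-630, compound is preincubated with biotin-Avi-SIRPalpha ectodomain before His-CD47 ectodomain and affinity beads are added. Light-protected room-temperature incubations; AlphaScreen readout.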

[5] = target: Parathyroid hormone/parathyroid hormone-related peptide receptor (Homo sapiens) (UniProt Q03431); test: qHTS for PTHR1 Agonists: Optimization Screen against the NCGC LOPAC library (AID 1347079);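 note: GloSensor cAMP luminescence in HEK-293 GP2 cells expressing human PTHR1 with IBMX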
Chain of Parathyroid hormone/parathyroid hormone-related peptide receptor (Homo sapiens) (Q03431 whole entry, looked up): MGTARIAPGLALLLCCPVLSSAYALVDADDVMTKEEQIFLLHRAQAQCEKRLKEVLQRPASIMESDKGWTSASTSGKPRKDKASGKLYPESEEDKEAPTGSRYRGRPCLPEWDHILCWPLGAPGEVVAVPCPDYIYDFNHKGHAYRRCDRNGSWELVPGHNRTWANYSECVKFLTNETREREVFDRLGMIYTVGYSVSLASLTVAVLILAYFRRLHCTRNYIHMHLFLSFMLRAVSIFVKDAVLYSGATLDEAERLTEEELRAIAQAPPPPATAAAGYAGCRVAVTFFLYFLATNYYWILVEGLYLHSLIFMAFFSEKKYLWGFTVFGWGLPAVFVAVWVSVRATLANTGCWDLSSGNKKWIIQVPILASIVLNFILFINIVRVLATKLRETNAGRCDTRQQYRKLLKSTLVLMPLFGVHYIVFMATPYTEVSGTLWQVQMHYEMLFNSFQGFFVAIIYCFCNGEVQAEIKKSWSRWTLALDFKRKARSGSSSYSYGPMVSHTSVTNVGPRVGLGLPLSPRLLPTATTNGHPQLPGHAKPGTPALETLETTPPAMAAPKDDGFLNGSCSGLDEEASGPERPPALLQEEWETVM
Procedure, shortened: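 HEK-293 GP2 cells, PTHR1 + GloSensor cAMP; 3000 cells/well, o/n. Luciferin + IBMX 0.5mM each (stock), 1 hr 37C. Cpd titration, 1 hr 37C. Lum after 15 min RT. Ctrl M-PTH(1-15) top 10uM.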

[6] = qHTS of pediatric cancer cell lines to identify multiple opportunities for drug repurposing: Primary screen for TC32 cells (AID 1347089); note: nearly all actives have a fitted effect of over 60% in size; note: potency is the fitted concentration of half-maximal effect
Procedure, shortened: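 A viability screen of TC32 cells was run over 48 h, with primary MIPE doses spanning 0.78 nM–46 µM and NPC doses 0.59 nM–46 µM. ATP luminescence (CellTiter-Glo) served as the read-out.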

[7] = qHTS of pediatric cancer cell lines to identify multiple opportunities for drug repurposing: Primary screen for DAOY cells (AID 1347090); note: nearly all actives have a fitted effect of over 55% in size; note: potency is the fitted concentration of half-maximal effect
Procedure, shortened: (§1)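 Eight- or eleven-point concentration series, 48 h treatment at 37 degrees C in growth media; readout CellTiter-Glo luminescence. Potency and efficacy were taken from the concentration-response curves.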

[8] = qHTS of pediatric cancer cell lines to identify multiple opportunities for drug repurposing: Primary screen for SJ-GBM2 cells (AID 1347091); note: potency is the fitted concentration of half-maximal effect
Procedure, shortened: as §1

[9] = qHTS of pediatric cancer cell lines to identify multiple opportunities for drug repurposing: Primary screen for A673 cells (AID 1347092); note: nearly all actives have a fitted effect of over 45% in size; note: potency is the fitted concentration of half-maximal effect
Procedure, shortened: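 Titration-based qHTS on A673 cells: MIPE compounds spanned 11 points (0.78 nM to 46 µM final), NPC compounds 8 points (0.59 nM to 46 µM final). Viability after 48 h was measured by ATP luminescence.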

[10] = qHTS of pediatric cancer cell lines to identify multiple opportunities for drug repurposing: Primary screen for SK-N-MC cells (AID 1347093); note: potency is the fitted concentration of half-maximal effect
Procedure, shortened: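 Metabolically active cells were quantified by ATP-dependent luminescence (CellTiter-Glo, 15 min at room temperature) following 48 h treatment. Cells had been plated at 500-1,000 per well and settled for 5 h beforehand.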

Measured: Potency

Cn1ccc2cc3c(cc21)CCN3C(=O)Nc1cccnc1
active: [9] 11.8 µM
inactive: all other assays above

O=C1N(c2ccccc2)c2ccccc2C1(Cc1ccncc1)Cc1ccncc1
not listed: [8]
inactive: all other assays above

CC(C)Cc1ccc(C(C)C(=O)O)cc1 (stereo unspecified)
not listed: [8]
inactive: all other assays above

NCCCCCC(=O)O
inactive: all assays above

Nc1ccn([C@H]2CC[C@@H](CO)O2)c(=O)n1
active: [10] 18.7 µM and 21.1 µM
not listed: [8]
inactive: all other assays above

CCOC(=O)c1ncn2c1CN(C)C(=O)c1cc(F)ccc1-2
inactive: all assays above

Cn1cnc2c1c(=O)[nH]c(=O)n2C
not listed: [8] | [9] | [10]
inactive: all other assays above

COc1ccccc1OCC(O)CN1CCN(CC(=O)Nc2c(C)cccc2C)CC1 (stereo unspecified)
not listed: [10]
inactive: all other assays above

O=c1[nH]cc(F)c(=O)[nH]1
not listed: [8] | [9] | [10]
inactive: all other assays above

COc1cc2nc(N(C)CCCNC(=O)C3CCCO3)nc(N)c2cc1OC (stereo unspecified)
not listed: [8]
inactive: all other assays above

COc1ccccc1OCCNCC(O)COc1cccc2[nH]c3ccccc3c12 (stereo unspecified)
not listed: [10]
inactive: all other assays above

Cc1cc(C(C)(C)C)c(O)c(C)c1CC1=NCCN1
not listed: [10]
inactive: all other assays above

NC12CC3CC(CC(C3)C1)C2
not listed: [9] | [10]
inactive: all other assays above

O=C1c2c(O)ccc(O)c2C(=O)c2c(NCCNCCO)ccc(NCCNCCO)c21
active: [1] 0.833 µM | [4] 0.826 µM | [6] 658 nM and 59.2 nM | [7] 2.96 µM and 2.66 µM | [8] 332 nM and 422 nM | [9] 590 nM and 168 nM | [10] 235 nM and 1 nM
inactive: [5]

CN(CCOc1ccc(NS(C)(=O)=O)cc1)CCc1ccc(NS(C)(=O)=O)cc1
not listed: [5]
inactive: all other assays above

COc1cc2nc(N3CCN(C(=O)c4ccco4)CC3)nc(N)c2cc1OC
active: [1] 9.35 µM | [9] 14.8 µM | [10] 11.8 µM
not listed: [7]
inactive: all other assays above

CC(=O)OCC(CCn1cnc2cnc(N)nc21)COC(C)=O
not listed: [5]
inactive: all other assays above

CN1C2CCC1CC(OC(=O)C(CO)c1ccccc1)C2 (stereo unspecified)
not listed: [1]
inactive: all other assays above

NC(CO)C(=O)NNCc1ccc(O)c(O)c1O (stereo unspecified)
active: [4] 13.1 µM | [9] 23.5 µM
not listed: [2] | [3]
inactive: all other assays above

Cc1ccc(-c2cc(C(F)(F)F)nn2-c2ccc(S(N)(=O)=O)cc2)cc1
not listed: [3] | [5] | [10]
inactive: all other assays above

O=C(c1ccc(OCCN2CCCCC2)cc1)c1c(-c2ccc(O)cc2)sc2cc(O)ccc12
active: [8] 9.44 µM and 18.7 µM | [9] 10.6 µM and 18.7 µM | [10] 18.8 µM
inactive: [1] | [2] | [5] | [6]
